Data on 40 sequences can be found in the OligoGym collection.
Further: reference of the scale not given here.

The target in one assay is C9orf37. Briefly: pooled miR-30 sensor sort-seq; sequence = guide strand. Particulars: shRNA.
Regarding TTCTGTGGAACAGCATTTCTCA, the sensor-assay potency score (higher = more potent) was -0.352.

Regarding TACCTTATCTATAAAATGCACA, the sensor-assay potency score (higher = more potent) was -0.634.

TCCAGTTCTCCTTTAGGGCGAA: the sensor-assay potency score (higher = more potent) was -0.959.

Regarding TTATCTATAAAATGCACAGGAC, the sensor-assay potency score (higher = more potent) was -1.03.

Take AAATGCACAGGACCAGGCCGGG: the sensor-assay potency score (higher = more potent) was -1.34.

Turning to TCAAATTCCAGTTCTCCTTTAG, the sensor-assay potency score (higher = more potent) is -1.07.

With ATGGTGGTGAAGAAGGCTCTGG, the sensor-assay potency score (higher = more potent) is -0.917.

For TCTGTGGAACAGCATTTCTCAA, the sensor-assay potency score (higher = more potent) was -1.65.

With TTTGTCAGTTACCTTATCTATA, the sensor-assay potency score (higher = more potent) was -0.888.

In the case of TATCTATAAAATGCACAGGACC, the sensor-assay potency score (higher = more potent) was -1.69.

Turning to TTCTCCTTTAGGGCGAAGGGGT, the sensor-assay potency score (higher = more potent) was -1.42.

TTACCTTATCTATAAAATGCAC: the sensor-assay potency score (higher = more potent) is -0.752.

The target of the next assay is C9orf72. The assay is described as above. Particulars: shRNA.
Sequence TAATCTATCAACACACACTCTA yielded a sensor-assay potency score (higher = more potent) of 0.268.

TTGACATCCACATCTATGTGTG: the sensor-assay potency score (higher = more potent) was -0.37.

In the case of TTACAGGAATCACTTCTCCAGT, the sensor-assay potency score (higher = more potent) is -1.29.

On to TTAATCTATCAACACACACTCT, for which the sensor-assay potency score (higher = more potent) was -0.521.

Consider TACATCTATAGCACCACTCTCT, for which the sensor-assay potency score (higher = more potent) was -0.415.

With TATGCATCCATATTCTTCCTTT, the sensor-assay potency score (higher = more potent) was -0.33.

With TATATTGTAAACATAGGTCTGT, the sensor-assay potency score (higher = more potent) was 0.698.

As for TACAGTAATTCTACACACCAAA, the sensor-assay potency score (higher = more potent) was -0.818.

As to TAAATCAAGGTCTATCTTCAGG, the sensor-assay potency score (higher = more potent) is -0.851.

Regarding TATTTCTTCAGGAACACTGTGT, the sensor-assay potency score (higher = more potent) turned out to be 0.74.

For the sequence TAAAATAAACAAAACACCCTAA, the sensor-assay potency score (higher = more potent) was 0.0855.

Take TTTCACTAGAGTGTCTCTGTGT: the sensor-assay potency score (higher = more potent) stood at 0.565.

In another assay the target is C9orf93. The description is as above. The following applies: shRNA.
The sequence TTTGGTAAAGGTGTCTTCCTGA came in with a sensor-assay potency score (higher = more potent) of 0.821.

TTTGCTTCTGCAACGATGCTGT showed a sensor-assay potency score (higher = more potent) of 0.756.

Sequence TTGAATGGTCTCGTGATCCTAT registered a sensor-assay potency score (higher = more potent) of 0.611.

Turning to TTGCACAGCAGTATCTTGCTCC, the sensor-assay potency score (higher = more potent) is 0.17.

Take TTAACTCTTTATTAACATCAGC: the sensor-assay potency score (higher = more potent) was -1.03.

TTGTCTTTGCTTGAAGTTCTGA had a sensor-assay potency score (higher = more potent) of 0.0324.

With TTAATTGTACTGTTAACTCTTC, the sensor-assay potency score (higher = more potent) is -0.0565.

The sequence TTTAGTGTGAGAGTCTATCTTC showed a sensor-assay potency score (higher = more potent) of 0.39.

As to TTGGTTGTTATTTCTAACTTTT, the sensor-assay potency score (higher = more potent) was -0.955.

For TAAACAACGCAACTGCTCCTTT, the sensor-assay potency score (higher = more potent) worked out at 0.206.

Regarding TTCCTTTCTAGCAACAGCTAGG, the sensor-assay potency score (higher = more potent) was -0.694.

The next assay deals with CA4. Described as above. Particulars: shRNA.
On to TGTCGTAGTACAGCTTCTGAGA, for which the sensor-assay potency score (higher = more potent) is -0.691.

TTTCTCATGTACTATGTGCATC: the sensor-assay potency score (higher = more potent) is -0.994.

AATTTCGTCTTCAGGGTCCTGG had a sensor-assay potency score (higher = more potent) of 0.0795.

For the sequence TTGACTGGCACCAAGCAGGGGT, the sensor-assay potency score (higher = more potent) was -0.145.

With TTATTTTGGACAGTCCACGTTT, the sensor-assay potency score (higher = more potent) is -0.237.
